Source: PubChem BioAssay (National Center for Advancing Translational Sciences (NCATS))
JMJD2A Tudor inh: JMJD2A Tudor domain (human) inhibition; AlphaScreen JMJD2A-Tudor / H3K4me3 peptide binding; hit rate 4.4% among 390,000; AID 504339; O75164; Potency, µM (titrated, usually from 114 µM), without a hit: top-dose activity change, negative = inhibition, hits mostly inhibitors; further: potency means the concentration at half of the fitted maximal effect; on the % scale 0 is the no-effect control and ±100 the full control effect; nearly all actives have a fitted effect of over 50% in size
BAZ2B inh: blocks human BAZ2B | hit rate 4.4% among 360,000 | AID 504333 | Potency, µM (top dose mostly 114 µM), for the others: at the top dose activity change, negative = inhibition, usual class: inhibitors | AlphaScreen BAZ2B-H3K14Ac peptide displacement | Q9UIF8; further: potency means the concentration at half of the fitted maximal effect; on the % scale 0 is the no-effect control and ±100 the full control effect; nearly all actives have a fitted effect of over 60% in size
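BAZ2B 50 nM plus b-H3(5-23)K14Ac 50 nM, PBS pH 7.4/0.01% Tween-20, 30 min RT; compound added (max 110 uM), 30 min RT; streptavidin donor/Ni-chelate acceptor beads 10 ug/mL final, 20 min dark; AlphaScreen read.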
PI5P4K alpha inh: inhibitors of human PI5P4K alpha. hit rate 1.2% among 330,000. P48426. max response, %. PI5P4Kalpha enzyme, ADP-Glo luminescence, 60 min; hits give low values; active means max response of -50% or lower; inconclusive means between -30% and -50%; inactive means -30% or higher; further: value at the top dose of about 77 µM; on the % scale 0 is the no-effect control and ±100 the full control effect
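Controls without substrate or without enzyme flank wells where PI5P4Kalpha converts substrate using 5 microM ATP (final). Incubation lasts 60 minutes at room temperature; ADP formed is read by ADP-Glo luminescence.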
PLK1 PBD block: PLK1 (human) polo-box domain binding inhibition. Plk1 PBD binding of FITC phosphopeptide, fluorescence polarization. P53350. Potency, µM, for the others: max response, negative = inhibition, usual class: inhibitors. hit rate 2.8% among 360,000; further: potency means the concentration at half of the fitted maximal effect; series mostly up to about 57 µM; on the % scale 0 is the no-effect control and ±100 the full control effect; nearly all actives have a fitted effect of over 65% in size
HP1b binding inh: inhibitors of HP1-beta chromodomain binding to methylated histone tails | P83916 | AlphaScreen HP1-beta / biotin-H3K9me3 peptide binding | Potency, µM (titrated, usually from 114 µM), inactives show top-dose activity change, negative = inhibition, hits mostly inhibitors | hit rate 0.56% among 390,000; further: potency means the concentration at half of the fitted maximal effect; nearly all actives have a fitted effect of over 70% in size
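HP1-beta protein (50 nM final) preincubated 30 min at room temperature with biotinylated H3(1-18)K9me3 peptide (50 nM) in PBS pH 7.4, 0.01% Tween-20, then compound added for 30 min. AlphaScreen streptavidin donor/nickel chelate acceptor beads (10 ug/mL final), 30 min dark, luminescence read.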
G9a inh: G9a (human) methyltransferase inhibition | G9a H3K9 monomethylation, AlphaScreen, 2 h | Potency, µM (highest dose often 102 µM), for the others: at the highest dose activity, negative = inhibition, most hits filed as inhibitors | hit rate 8.8% among 350,000 | AID 504332; further: potency means the concentration at half of the fitted maximal effect; on the % scale 0 is the no-effect control and ±100 the full control effect; nearly all actives have a fitted effect of over 75% in size
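AlphaScreen read-out: biotin-H3K9 peptide (500 nM) methylation by 20 nM enzyme with 20 uM SAM, 2 h at room temperature after 15 min compound preincubation; anti-monomethyl H3K9 antibody plus donor/acceptor beads, 10 min dark.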
Numbers without * were called inactive; [ ] = remark or other dose. The list is not random: actives were taken first. Their share in the collection is about 12%. Unless noted, the call rests on the fitted dose curve; in most records, active means well fitted curve in the direction sought with a large enough effect; inconclusive means small, poorly fitted or top-dose-only effect, or another doubt; inactive means no such curve, though single readings can be large; an effect the other way counts as inactive or inconclusive.

What do the screens show for `Cc1ccc(S(=O)(=O)N(C)c2ccc(C(=O)NCc3ccccc3F)cc2)cc1`?
JMJD2A Tudor inh: -4%; BAZ2B inh: -1%; PI5P4K alpha inh: 1; PLK1 PBD block: 0%; HP1b binding inh: 25%; G9a inh: 50µM*

What do the screens show for `COCCC(=O)N1CCC(n2nccc2NC(=O)c2ccccc2C)CC1`?
JMJD2A Tudor inh: inconclusive; BAZ2B inh: 5%; PI5P4K alpha inh: -12; PLK1 PBD block: 21µM*; HP1b binding inh: 23%; G9a inh: 22%

What do the screens show for `CCOC(=O)c1c(N)sc(C(=O)Nc2ccccc2)c1C`?
JMJD2A Tudor inh: -30%; BAZ2B inh: -15%; PI5P4K alpha inh: -4; PLK1 PBD block: 21µM*; HP1b binding inh: inconclusive; G9a inh: -2%[0.501 µM]

What do the screens show for `CSc1cccc(NC(=O)c2[nH]c(C)c(C(C)=O)c2C)c1`?
JMJD2A Tudor inh: -19%; BAZ2B inh: 50µM*; PI5P4K alpha inh: -3; PLK1 PBD block: 0%; HP1b binding inh: inconclusive; G9a inh: inconclusive

How did Cc1n[nH]c(=S)n(/N=C/c2ccccn2)c1=O do in these assays?
JMJD2A Tudor inh: 2.8µM*; BAZ2B inh: inconclusive; PI5P4K alpha inh: -7; PLK1 PBD block: -4%; HP1b binding inh: -1%; G9a inh: inconclusive

Results for COc1ccc(NC(=S)NNS(=O)(=O)c2ccc3ccccc3c2)c(OC)c1 ?
JMJD2A Tudor inh: 25µM*; BAZ2B inh: inconclusive; PI5P4K alpha inh: inconclusive; PLK1 PBD block: 30µM*; HP1b binding inh: inconclusive

Results for CN1C(=O)C(=O)/C(=C(/O)c2ccccc2)C1c1ccc(Br)cc1 (configuration not stated) ?
JMJD2A Tudor inh: -7%; BAZ2B inh: -1%; PI5P4K alpha inh: 0; PLK1 PBD block: -5%; HP1b binding inh: 42%; G9a inh: -4%[59 µM]

What do the screens show for `CCO/C=C1\SC(=S)N(c2ccc(Cl)cc2)C1=O`?
JMJD2A Tudor inh: -29%; BAZ2B inh: -36%; PI5P4K alpha inh: -5; PLK1 PBD block: inconclusive; HP1b binding inh: -15%; G9a inh: inconclusive

What do the screens show for `c1ccc2c(-c3nc4ccccc4[nH]3)cccc2c1`?
PI5P4K alpha inh: 3; PLK1 PBD block: 1%

Results for CCN(c1ccc(NC(=O)COC(=O)c2ccc(C)c(S(=O)(=O)N3CCOCC3)c2)cc1)C(C)C ?
JMJD2A Tudor inh: 22µM*; BAZ2B inh: inconclusive; PI5P4K alpha inh: 1; PLK1 PBD block: -5%; HP1b binding inh: inconclusive; G9a inh: 4.5µM*

Results for CN(C)c1cccc(NC2=CC(=[N+]3CCOCC3)CC(C)(C)C2)c1 ?
JMJD2A Tudor inh: 89µM*; BAZ2B inh: inconclusive; PI5P4K alpha inh: -3; PLK1 PBD block: -14%; HP1b binding inh: -7%; G9a inh: 11µM*

How did CCOc1cc(/C=N/NC(=O)Cc2ccc(C(F)(F)F)cc2[N+](=O)[O-])c(Br)cc1OC do in these assays?
JMJD2A Tudor inh: 6%; BAZ2B inh: 7%; PI5P4K alpha inh: 5; PLK1 PBD block: 0%; HP1b binding inh: 27%; G9a inh: 11%

Results for COC(=O)Cn1c(=O)cnc2ccccc21 ?
JMJD2A Tudor inh: -27%; BAZ2B inh: 4%; PLK1 PBD block: -3%; HP1b binding inh: 6%; G9a inh: -29%

Results for COc1cccc(CNC(=O)C2CCCCN2S(=O)(=O)c2ccc(F)cc2)c1 (configuration not stated) ?
JMJD2A Tudor inh: 7%; BAZ2B inh: 6%; HP1b binding inh: 8%; G9a inh: 3%[59 µM]

How did CCN1C(=O)c2ccccc2S(=O)c2ccc(C(=O)NCc3ccc(Cl)cc3)cc21 (configuration not stated) do in these assays?
JMJD2A Tudor inh: -18%; BAZ2B inh: -8%; HP1b binding inh: 33%; G9a inh: -8%[59 µM]

Results for O=C(NCc1ccccc1)C1CCN(S(=O)(=O)c2ccc3c(c2)CCCN3C(=O)C2CCC2)CC1 ?
JMJD2A Tudor inh: -5%; BAZ2B inh: 3%; HP1b binding inh: 11%[57 µM]; G9a inh: 18%[59 µM]

How did CCOC(=O)c1ccc(NS(=O)(=O)c2cc3c(cc2C)NC(=O)CO3)cc1 do in these assays?
JMJD2A Tudor inh: inconclusive; BAZ2B inh: -17%; PI5P4K alpha inh: -11; PLK1 PBD block: 30µM*; HP1b binding inh: 4%; G9a inh: 50µM*

What do the screens show for `c1ccc(-c2cncn2-c2ccccc2)cc1`?
JMJD2A Tudor inh: inconclusive; BAZ2B inh: 50µM*; PI5P4K alpha inh: 0; PLK1 PBD block: 1%; HP1b binding inh: -5%; G9a inh: 2%[2.33 µM]

Results for CSc1nc(-c2ccccc2)nc2c1COC(C)(C)C2 ?
JMJD2A Tudor inh: inconclusive; BAZ2B inh: 51%; PI5P4K alpha inh: 8; PLK1 PBD block: 30µM*; HP1b binding inh: 65%; G9a inh: inconclusive

Results for Cc1ccc(NC2=CC(=O)CC(c3ccco3)C2)c(N)c1 (configuration not stated) ?
JMJD2A Tudor inh: -28%; BAZ2B inh: 8%; PI5P4K alpha inh: -21; PLK1 PBD block: -3%; HP1b binding inh: 3%; G9a inh: -16%[59 µM]

How did Cc1ccccc1OCC(O)Cn1c(Br)nc2c1c(=O)[nH]c(=O)n2C (configuration not stated) do in these assays?
JMJD2A Tudor inh: -11%; BAZ2B inh: 0%; PI5P4K alpha inh: -1; PLK1 PBD block: 1%; HP1b binding inh: 42%; G9a inh: 25%

Results for CC1CCN(C(=O)CSc2nnc(Cc3cccn3C)n2CCc2ccccc2)CC1 ?
JMJD2A Tudor inh: inconclusive; BAZ2B inh: -36%; PI5P4K alpha inh: 0; PLK1 PBD block: -12%; HP1b binding inh: 9%; G9a inh: 45µM*

Results for CCCCOC(=O)c1ccc(NC(=O)Cc2coc3c(C)c(C)ccc23)cc1 ?
JMJD2A Tudor inh: -16%; BAZ2B inh: -18%; HP1b binding inh: 41%; G9a inh: -3%[59 µM]

What do the screens show for `COCCOC(=O)c1[nH]c2c(c1C)C(=O)CC(c1ccccc1)C2` (configuration not stated)?
JMJD2A Tudor inh: -14%; BAZ2B inh: 3%; PI5P4K alpha inh: -1; PLK1 PBD block: -3%; HP1b binding inh: 15%; G9a inh: -7%[59 µM]

What do the screens show for `CC1(C)CC(=O)C2=C(C1)Nc1cc(Cl)ccc1S2`?
JMJD2A Tudor inh: -11%; BAZ2B inh: -28%; PI5P4K alpha inh: 6; PLK1 PBD block: 0%; HP1b binding inh: 15%

Results for CCCc1ccc(OCC(=O)Nc2scc(-c3cccs3)c2C(=O)OC)cc1 ?
JMJD2A Tudor inh: -3%; BAZ2B inh: 7%; HP1b binding inh: 1%; G9a inh: inconclusive

What do the screens show for `COc1cccc(/C=C/C(=O)OCC(=O)NC(=O)NC2CCCCC2)c1`?
JMJD2A Tudor inh: -19%; BAZ2B inh: 7%; PI5P4K alpha inh: 3; PLK1 PBD block: -10%; HP1b binding inh: 12%; G9a inh: inconclusive
